From PubChem
GDH-TPI counter-1 – inhibits GDH-TPI coupling enzymes, artifact for Mtb FBA screen; GDH-TPI coupled enzyme counterscreen, NADH absorbance; inhibition, % at 4.8 µM; 360,000 tested, 1.2% active; AID 588335
FBA Mtb inh – inhibitors of M. tuberculosis fructose-bisphosphate aldolase. P9WQA3. purified M. tuberculosis FBA, fluorescence read-out. AID 588726. inhibition, % at 1 µM. 360,000 tested, 2.3% active; in the data active = inhibition above about 27%
CCHF vOTU inh – blocks the CCHF virus ovarian tumor domain protease | 370,000 tested, 0.55% active | inhibition, % at 11.5 µM | CCHFV vOTU protease, Pep-AMC fluorescence
RecA intein inh – inhibitors of M. tuberculosis RecA intein splicing; AID 2221; inhibition, % (test concentration not listed); cell-free RecA intein splicing, fluorescence; 290,000 tested, 0.75% active; P9WHJ3; in the data active = inhibition above about 30%
Target sequence (P9WHJ3 whole entry, looked up): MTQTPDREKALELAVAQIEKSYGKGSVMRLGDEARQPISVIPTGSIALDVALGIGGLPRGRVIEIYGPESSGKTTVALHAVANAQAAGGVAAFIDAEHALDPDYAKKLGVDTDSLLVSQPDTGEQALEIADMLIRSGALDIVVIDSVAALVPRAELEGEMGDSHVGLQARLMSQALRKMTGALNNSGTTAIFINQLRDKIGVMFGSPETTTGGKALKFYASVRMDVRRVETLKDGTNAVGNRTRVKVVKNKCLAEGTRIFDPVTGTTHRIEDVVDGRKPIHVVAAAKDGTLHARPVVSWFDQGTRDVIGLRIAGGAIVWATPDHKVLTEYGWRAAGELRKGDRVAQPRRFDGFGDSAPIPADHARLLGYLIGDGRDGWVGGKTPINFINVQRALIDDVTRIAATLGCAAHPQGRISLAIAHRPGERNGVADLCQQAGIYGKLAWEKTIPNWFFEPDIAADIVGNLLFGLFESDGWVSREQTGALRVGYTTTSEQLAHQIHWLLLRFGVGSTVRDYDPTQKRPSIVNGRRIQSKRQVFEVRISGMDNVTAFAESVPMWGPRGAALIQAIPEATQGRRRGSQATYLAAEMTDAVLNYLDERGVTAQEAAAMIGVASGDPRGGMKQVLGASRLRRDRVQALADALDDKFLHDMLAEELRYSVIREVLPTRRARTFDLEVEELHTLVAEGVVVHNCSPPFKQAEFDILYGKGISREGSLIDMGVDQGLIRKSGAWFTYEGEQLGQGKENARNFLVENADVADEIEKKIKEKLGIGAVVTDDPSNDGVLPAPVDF
Mtb FBA inh conf – Mtb FBA inhibition, confirmed; shares compounds with FBA Mtb inh; purified M. tuberculosis FBA, fluorescence read-out; inhibition, % at 1 µM; 5,600 tested, 78% active; in the data active = inhibition above about 27%
GDH-TPI counter-2 – inhibits GDH-TPI coupling enzymes, flagging Mtb FBA hits. inhibition, % at 1 µM. 5,600 tested, 81% active. shares compounds with FBA Mtb inh. AID 652141. GDH-TPI coupled enzyme counterscreen, fluorescence; in the data active = inhibition above about 10%
GDH-TPI DR – inhibits GDH-TPI coupling enzymes in dose response; shares compounds with FBA Mtb inh; GDH-TPI coupled enzyme assay, fluorescence, artifact counterscreen; IC50, µM; 170 tested, 79% active; call rule not given here
Numbers stand for hits; . = inactive; / = no result shown; + = active, no number. Most compounds without a hit are left out; they make up all but 4.2% or so of the library. Rule as the data show it, unless noted: active = inhibition above about 30%; inactive = the rest.

SMILES	GDH-TPI counter-1	FBA Mtb inh	CCHF vOTU inh	RecA intein inh	Mtb FBA inh conf	GDH-TPI counter-2	others
Cc1nc2c(c(C)nn2-c2ccccc2)c(C)c1CCC(=O)NCCCOC(C)C	.	40.6	.	.	40.2	36.1
Cc1ccc(C2Nc3ccccc3C(=O)N2CCCN2CCOCC2)cc1 (centres undefined)	.	59	.	.	102	108
CCOc1ccc(-n2c(SCc3nc4ccccc4[nH]3)nnc2-c2cccc(Cl)c2)cc1	/	/	.	/	/	/
Cc1ccc(CN2CCSc3ccc(C(=O)NCc4ccco4)cc32)cc1	.	54	.	/	.	.
O=C(NC1CC1)c1ccc2c(c1)N(Cc1ccc(Cl)cc1)CCS2	.	105.7	.	.	53.9	47.8
COc1ccc(-n2c(C)cc3cc(OC(C)=O)ccc32)cc1	.	58	.	.	68	49
CN(C)CCN(CC1CCCN(Cc2ccccc2F)C1)C(=O)c1ccc(Cl)cc1 (centres undefined)	.	.	.	.	/	/
COc1ccc(C(=O)Oc2cc(C)c(CN3CCOCC3)cc2C)cc1OC	.	.	.	.	/	/
Cc1c(NC(=O)CSc2nnc(-c3ccncc3)n2C)c(=O)n(-c2ccccc2)n1C	.	.	.	/	/	/
C1CCN(CCC2CCCCN2)CC1 (centres undefined)	.	.	.	/	/	/
CC(Oc1ccc2c3c(c(=O)oc2c1)CCCC3)C(=O)NCC1CCC(C(=O)O)CC1 (centres undefined)	.	73.0	.	.	63.0	56.6
COC(=O)C1CN(Cc2cn(CCOC(C)=O)nn2)CCS(=O)(=O)N1Cc1ccc(OC)cc1 (centres undefined)	/	/	.	/	/	/
Cc1ccc(CN2C(=O)C(CC(C)C)Nc3ncnc(N4CCCCC4)c32)cc1 (centres undefined)	/	.	.	/	/	/
CCOC(=O)C1CCN(c2nc(C)cc(C)c2C#N)CC1	.	28	.	.	170	124
COc1ccc2oc(=O)c(C(=O)NCc3ccccc3)cc2c1	.	.	.	.	/	/
Cc1ccc2nc(-c3ccc(NC(=O)COC(=O)c4cncc(Br)c4)cc3)sc2c1	.	40	.	.	33	26
COc1ccc(C2CC(c3ccccc3)=NN2C(=O)COC(=O)/C=C/c2ccc(O)c(OC)c2)cc1 (centres undefined)	.	.	.	.	/	/
c1ccc2c(c1)OCC(c1csc3ncnc(N4CCCCC4)c13)O2 (centres undefined)	.	.	.	.	/	/
COc1cccc(OCc2cc(C3Nc4ccccc4C(=O)N3Cc3ccco3)ccc2OC)c1 (centres undefined)	.	.	.	.	/	/
O=C(N/N=C/C=C\c1ccccc1[N+](=O)[O-])c1ccccn1	.	.	.	.	/	/
COc1c(C)cc(C(O)c2ncc(-c3cccc4ccccc34)[nH]2)cc1C (centres undefined)	.	35.2	.	/	+	+
Cc1ccc2[nH]c(=O)c3cc(C(=O)NC(C)C)sc3c2c1	.	73.5	.	.	84.5	68.0
C/C(=N\NC(=O)C1CC1)c1ccc(OC(F)F)cc1OC(F)F	.	.	.	.	/	/
COc1ccc(CNC(=O)C[C@H]2C[C@H](C(=O)N3CCOCC3)[C@@]3(C)c4[nH]c5cc(-c6ccco6)ccc5c4CCN3C2=O)cc1OC	.	36.3	.	/	+	+
COc1ccc2cc(C(=O)NCc3ccco3)c(=O)oc2c1	33	46	.	.	35	26
SMILES	GDH-TPI counter-1	FBA Mtb inh	CCHF vOTU inh	RecA intein inh	Mtb FBA inh conf	GDH-TPI counter-2	others
CCOc1ccc(Oc2c(C)oc3cc(O)ccc3c2=O)cc1	.	44	.	.	+	160
Cc1cc(CN2CCC(n3nccc3NC(=O)c3ccccc3Cl)CC2)cc(C)c1O	.	.	.	.	/	/
CC(O)c1cc2c(cc1NC(=O)c1cnn3c1NC(c1ccco1)CC3C(F)(F)F)OCO2 (centres undefined)	.	48.4	.	.	57.1	54.7
O=C(NCCO)c1ccc(-c2ccc3nncn3c2)cc1	.	.	.	/	/	/
COCCN1CCn2c(nc3cc(NC(=O)Cn4nc(C)c5ccccc5c4=O)ccc32)C1	.	.	.	.	/	/
CCC(C)NC(=O)CCc1c(C)nc2c(c(C)nn2-c2ccccc2)c1C (centres undefined)	.	44.4	.	.	50.5	33.9
CN(Cc1ccc(Cl)c(Cl)c1)C(=O)C1CC(=O)N(c2ccc3c(c2)OCCO3)C1 (centres undefined)	.	.	.	/	/	/
Cc1cccc(Oc2coc3cc(OC(=O)c4cncc(Br)c4)ccc3c2=O)c1	.	.	.	.	/	/
OCCCCc1nccc2c1[nH]c1ccccc12	.	69.3	.	.	+	186.5
Cc1cccc(NC(=O)CN2C(=O)N/C(=C\c3ccc(-c4cccc(C(=O)O)c4)o3)C2=O)c1	.	34	.	.	189	143
Nc1nc2n(n1)C(c1cccs1)CC(c1ccc(Br)cc1)N2 (centres undefined)	.	48	.	.	.	.	GDH-TPI DR=7.8
O=C(NCCc1cnc[nH]1)c1ccc(-c2ccccc2)cc1	.	.	.	.	/	/
CC(=O)c1cccc(NS(=O)(=O)c2ccc(N/C=C/C(=O)c3ccc(F)cc3)cc2)c1	.	.	.	.	/	/
COc1ccccc1-c1coc2c(CN3CCOCC3)c(O)ccc2c1=O	.	73.1	.	.	152.7	123.7
COC(=O)c1ccc(-c2ccc(CNCC(O)c3ccccc3)o2)cc1 (centres undefined)	.	36.1	.	.	125.6	105.6
C[C@H]1CN([C@@H](C)CO)C(=O)CCCn2cc(nn2)CO[C@@H]1CN(C)S(=O)(=O)c1ccc(Cl)cc1	.	.	.	/	/	/
O=c1cc(CSc2nc3ccccc3c(=O)[nH]2)c2ccc(O)cc2o1	.	28	.	.	102	75
CC(C)=C[C@H]1C[C@H](C)[C@H]2CC[C@H](C)c3c(O)c(O[C@H]4OC[C@H](O)[C@@H](O)[C@@H]4O)c(C)c1c32	.	.	.	/	/	/
CCC(C(=O)N1CCN(Cc2ccc3c(c2)OCO3)CC1)n1c(=O)[nH]c2ccccc2c1=O (centres undefined)	.	33	.	.	124	109
C=CCN1C(=O)[C@@H](CC(=O)NCC23CC4CC(CC(C4)C2)C3)[C@]2(C(=O)OCC)CCCCC/C=C/12	/	/	.	/	/	/
CCN(CC)CCCN(Cc1cc2cc3c(cc2[nH]c1=O)OCO3)C(=S)NCCOC	34	52	.	.	.	.
COc1ccc(-c2c(C)c3ccc(OCC(C)=O)cc3oc2=O)cc1	/	/	/	.	/	/
COC(=O)[C@]12C[C@H](CC(=O)NCCCCc3ccccc3)C(=O)N(CCc3ccc(OC)c(OC)c3)C1=C[C@H](C(C)(C)C)O[C@@H]2C	/	/	.	/	/	/
Cc1cc(OCC(=O)NC(Cc2c[nH]c3ccc(O)cc23)C(=O)O)c2c(C)c(C)c(=O)oc2c1 (centres undefined)	.	33	.	.	+	+
CCOC(=O)c1c(-c2cccc([N+](=O)[O-])c2)cn2ccccc12	.	.	.	.	/	/
CSCCC(c1nc2ccccc2[nH]1)n1c(=O)c(-c2cc3ccccc3[nH]2)nc2ccccc21 (centres undefined)	/	/	.	/	/	/
Cc1ccc(S(=O)(=O)Nc2ccccc2C(N)=O)cc1	.	.	.	.	/	/
N#Cc1nc(-c2ccc(F)cc2)oc1NCCN1CCOCC1	.	46	.	.	81	62
CN(C(=O)COC(=O)c1ccccc1NCCO)C1CCS(=O)(=O)C1 (centres undefined)	.	103.3	.	.	124.0	92.6
COc1cc2[nH]c3c(=O)n(CCN(C(C)C)C(C)C)cnc3c2cc1OC	.	55	.	.	.	.
